Screening data as filed in PubChem BioAssay.
RPL19A-GFP yeast – RPL19A-GFP expression modulators in yeast, primary screen, cell-based, S. cerevisiae, multiplex flow cytometry, MLPCN; S. cerevisiae RPL19A-GFP strain, 3 h; hits give low values; percent response vs DMSO, % at 10 µM; AID 2025, 2009; hit rate 0.3% among 330,000;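 active = percent response vs DMSO below 50%; inconclusive = fewer than 70 events counted for the yeast strain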;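 also: median channel GFP fluorescence of the barcoded RPL19A-GFP strain; lower means less RPL19A-GFP as with rapamycin TOR inhibition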
CIT2-GFP yeast – modulators of CIT2-GFP expression in yeast, primary screen, S. cerevisiae, GFP fusion, multiplex flow cytometry, MLPCN library; S. cerevisiae CIT2-GFP strain, 3 h; 100 means same as DMSO wells; GFP response vs DMSO, % at 10 µM; hit rate 0.065% among 320,000;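 active = GFP response relative to DMSO above a set limit, near the screen mean plus 3 SD, cut at about 150% in these data; inconclusive = Fewer than 70 cells measured for a yeast strain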;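 also: ratio of well median GFP fluorescence to mean of DMSO wells on the plate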
AGP1 TOR yeast – modulators of AGP1-GFP expression in yeast TOR pathway, primary screen, cell-based, multiplex flow cytometry, S. cerevisiae, MLPCN library; 3 h; GFP as percent of DMSO wells; GFP response vs DMSO, % at 10 µM; hit rate 0.02% among 320,000;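 active = GFP response relative to DMSO above a set limit, near screen average plus 3 SD, cut at about 150% in these data; inconclusive = fewer than 70 cells counted for the yeast strain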;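 also: median GFP channel fluorescence of the gated AGP1 strain per well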
MEP2 TOR yeast – modulators of MEP2-GFP levels in yeast, primary screen, S. cerevisiae, multiplex flow cytometry, MLPCN library. S. cerevisiae MEP2-GFP strain, 3 h; 100% = DMSO control level. GFP response vs DMSO, % at 10 µM. hit rate 0.51% among 330,000. AID 2016, 2009;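 active = GFP response versus DMSO above a set limit, roughly screen mean plus 3 SD, cut at about 180% in these data; inconclusive = fewer than 70 cells counted for a yeast strain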;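 also: median GFP fluorescence of the barcode-gated MEP2-GFP cells per well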
LAP4 TOR yeast – modulators of LAP4-GFP expression in yeast, primary screen, S. cerevisiae, multiplex flow cytometry, MLPCN library; 3 h; median GFP as percent of DMSO wells; GFP response vs DMSO, % at 10 µM; hit rate 0.34% among 320,000;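 active = GFP response vs DMSO above a set limit, about the screen mean plus 3 SD, cut at about 150% in these data; inconclusive = under 70 cell events counted for the yeast strain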
LAP4-GFP pick2 – LAP4-GFP expression modulators in yeast, confirmation, cell-based, second cherry pick, flow cytometry | shares compounds with LAP4 TOR yeast | S. cerevisiae LAP4-GFP strain, 3 h | GFP response vs DMSO, % at 10 µM | hit rate 20% among 590 | AID 2621, 2010;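 active = GFP signal as percent of the solvent control above about 150%, meaning raised reporter expression, limit read from the data; inconclusive = fewer than 70 cells counted in the well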
MEP2 cherry2 – modulators of MEP2-GFP levels in yeast, confirmation, S. cerevisiae, flow cytometry GFP, second cherry picks. shares compounds with LAP4 TOR yeast. S. cerevisiae MEP2-GFP strain, 3 h. GFP response vs DMSO, % at 10 µM. hit rate 10% among 590. AID 2622, 2010;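 active = GFP signal above 150% of the solvent control wells, that is a rise of more than half; inconclusive = fewer than 70 yeast cells counted in the well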;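 also: median channel GFP fluorescence of all gated yeast cells per well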
RPL19A-GFP pick2 – RPL19A-GFP modulators in TOR pathway yeast, confirmation, cell-based, S. cerevisiae, flow cytometry, second cherry pick; S. cerevisiae RPL19A-GFP strain, 3 h; hits give low values; 100% means same as DMSO wells; hit rate 3% among 590; GFP response vs DMSO, % at 10 µM; shares compounds with LAP4 TOR yeast; AID 2623, 2010;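 active = under 65% GFP response relative to DMSO; inconclusive = yeast strain with under 70 measured events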;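 also: median GFP channel fluorescence per well over the all cells gate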
CIT2-GFP pick2 – modulators of CIT2-GFP expression in yeast, confirmation, flow cytometry, second cherry pick, single plex. S. cerevisiae CIT2-GFP strain, 3 h; DMSO control wells read 100%. hit rate 8% among 590. GFP response vs DMSO, % at 10 µM. AID 2624, 2010. shares compounds with LAP4 TOR yeast;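 active = GFP response vs DMSO above about 150%, limit read from the data; inconclusive = fewer than 70 events counted for a yeast strain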;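 also: median green fluorescence per well over all gated yeast cells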
AGP1-GFP pick2 – AGP1-GFP expression modulators, hit retest, confirmation, cell-based, flow cytometry, S. cerevisiae, cherry pick set 2. shares compounds with LAP4 TOR yeast. 590 tested, under 10 active. AID 2643, 2010. S. cerevisiae AGP1-GFP strain, 3 h. percent response vs DMSO, % at 10 µM;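 active = over 150 percent of DMSO response; inconclusive = yeast strain measured with under 70 events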;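 also: median GFP channel fluorescence over all cells without mother daughter split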
s288c autofluor – compound autofluorescence in yeast s288c, dose response, artefact control for yeast TOR pathway GFP screen, s288c strain. S. cerevisiae s288c, 520 nm autofluorescence, flow cytometry, 3 h; hits give high values; zero means same as solvent-only cells. AID 2757, 2010. fluorescence change (kMESF span) at 33 µM. shares compounds with LAP4 TOR yeast. 610 tested, under 10 active;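 active = fluorescence span over the dose series, or activity score, above about 33, limit read from the data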
Yeast autofl DR – autofluorescence of compounds in yeast s288c, dose response, artefact control for yeast TOR pathway GFP screen, primary hits, KU SAR, s288c parental; S. cerevisiae s288c parental, compound autofluorescence, flow cytometry, 3 h; fluorescence change (span) at 33 µM; 110 tested, under 10 active; shares compounds with LAP4 TOR yeast; AID 488829, 2010;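 active = fluorescence change span, or the activity score built from it, above 25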
TORC1 bypass gr – wild-type yeast growth inhibition sparing TORC1 bypass cells, mechanism study for yeast TOR pathway GFP screen, BY4741 wild type, TORC1 bypass strain; shares compounds with LAP4 TOR yeast; S. cerevisiae BY4741 spot growth rating, 48-72 h; hits give low values; growth rating (0-3) at 30 µM; 120 tested, under 10 active;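 active = growth rating at most 1 for wild type yeast while the TORC1 bypass strain still grows fully, rated 3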
Numbers stand for hits; n = inactive; u = inconclusive; x = not tested or not shown. Only some compounds are listed: those with a hit (about 0.92% of all), similar ones and a draw of the others.

SMILES | RPL19A-GFP yeast | CIT2-GFP yeast | AGP1 TOR yeast | MEP2 TOR yeast | LAP4 TOR yeast | others
O=C(Nc1cccc2ncccc12)c1cc([N+](=O)[O-])ccc1Cl | n | n | n | n | n
Cc1ccnc(NS(=O)(=O)c2ccc(NC(=O)c3cc(-c4ccc(Br)cc4)nc4ccccc34)cc2)n1 | n | n | n | n | n
O=C1C=CC(=O)N1N(c1ccccc1)c1ccccc1 | n | n | n | n | n | s288c autofluor=n
COc1cc(C=C2C(=O)c3ccccc3C2=O)cc(OC)c1 | n | n | n | n | n | LAP4-GFP pick2=n;MEP2 cherry2=n;RPL19A-GFP pick2=n;CIT2-GFP pick2=n;AGP1-GFP pick2=n;s288c autofluor=n
CN(C)CCNC(=O)Nc1ccc(Cl)c(Cl)c1 | n | n | n | n | n
CC(=O)c1ccc(OCCCC(=O)Nc2cccc(S(=O)(=O)N3CCCCC3)c2)cc1 | n | n | n | n | n
O=c1oc2cc(O)c(Cl)cc2c2ccccc12 | n | n | n | n | n
COCCNc1nc(N)c([N+](=O)[O-])c(Nc2cccc(F)c2)n1 | x | x | x | x | x | Yeast autofl DR=n;TORC1 bypass gr=n
COc1ccccc1NC(=O)CCCCCN1C(=O)c2cccc([N+](=O)[O-])c2C1=O | n | n | n | n | n
CCOc1cc2c(C#N)c(N(CC)CC)nc(N)c2c(N)n1 | n | n | n | n | 153 | LAP4-GFP pick2=n;MEP2 cherry2=n;RPL19A-GFP pick2=n;CIT2-GFP pick2=n;AGP1-GFP pick2=n
O=C1C=CC(=O)N1c1ccc(Sc2ccc([N+](=O)[O-])cc2)cc1 | n | n | n | n | 162 | s288c autofluor=n
O=C(NCCSc1ccccc1)c1ccc(Br)cc1 | n | n | n | n | n
CCn1cc(C(=O)Nc2ccc(OC)c(S(=O)(=O)N3CCCCC3)c2)c(=O)c2ccc(C)nc21 | n | n | n | 175.0 | 157.7 | LAP4-GFP pick2=n;MEP2 cherry2=n;RPL19A-GFP pick2=n;CIT2-GFP pick2=n;AGP1-GFP pick2=n
COC(=O)c1cn(C(=O)c2ccc(OC)c(OC)c2)c2ccccc12 | n | n | n | n | n
COC(=O)Nc1ccc(S(=O)(=O)N(CCO)CC(F)(F)C(F)F)cc1 | n | n | n | n | n
COCCN(C(=O)c1cc(Cl)ccn1)c1c(N)n(Cc2ccccc2)c(=O)[nH]c1=O | n | n | n | n | n
COc1ccc(/C=C2\N=C(C)OC2=O)cc1[N+](=O)[O-] | n | n | n | n | 161 | LAP4-GFP pick2=n;MEP2 cherry2=n;RPL19A-GFP pick2=n;CIT2-GFP pick2=n;AGP1-GFP pick2=n
CCCN1CCc2c(sc(NC(=S)NC(=O)c3ccccc3)c2C#N)C1 | n | 157.1 | n | n | n | s288c autofluor=n
COc1ccc([N+](=O)[O-])c(S(=O)(=O)c2ccc(Cl)cc2)n1 | n | n | n | n | n | s288c autofluor=n;Yeast autofl DR=n;TORC1 bypass gr=n
Cc1ccc(C(=O)NNC(=S)NC(=O)c2ccco2)cc1 | n | n | n | n | 236.7 | s288c autofluor=n
Cc1ccc(C(CC(=O)O)NC(=O)c2ccc(S(=O)(=O)N3CC(C)OC(C)C3)cc2)cc1 (stereo unspecified) | n | n | n | 196 | n | LAP4-GFP pick2=n;MEP2 cherry2=n;RPL19A-GFP pick2=n;CIT2-GFP pick2=n;AGP1-GFP pick2=n;s288c autofluor=n
COc1cccc(/C=C2\C(=O)C(=O)c3ccccc32)c1 | n | n | n | n | n
O=C(C#Cc1ccccc1)c1cccc([N+](=O)[O-])c1 | n | n | n | n | 201.9 | s288c autofluor=n
CCOC(=O)c1ccc(Nc2ncnc3c2cnn3C)cc1 | n | n | n | n | n
COc1ccc(C(=O)n2nc(C#N)c(C#N)c2N)cc1 | n | n | n | n | n
SMILES | RPL19A-GFP yeast | CIT2-GFP yeast | AGP1 TOR yeast | MEP2 TOR yeast | LAP4 TOR yeast | others
O=C(NCC(c1cccs1)N1CCOCC1)c1cc2ccccc2oc1=O (stereo unspecified) | n | n | n | n | n
O=C(NCCCN1CCCC1=O)c1cccc(S(=O)(=O)Nc2ccc(F)cc2)c1 | n | n | n | n | n
CCN(CC)c1ccc(/C=C2/C(=O)c3ccc(C(=O)O)cc3C2=O)cc1 | n | 231.2 | n | 364.9 | 298.4 | LAP4-GFP pick2=284.6;MEP2 cherry2=377.3;RPL19A-GFP pick2=n;CIT2-GFP pick2=250.3;AGP1-GFP pick2=n;s288c autofluor=n
COc1ccc(-c2c(-c3cc(OC)cc(OC)c3)n(C)c3ccc(-c4ccc(OC)nc4)cc23)cc1 | n | n | n | n | n
CC(=O)Oc1ccc(N2C(=O)C3C4C=CC(CO)(O4)C3C2=O)cc1 (stereo unspecified) | x | n | n | n | n | s288c autofluor=n
COc1ccc(-n2ccnc2SCC(=O)NO)cc1 | n | n | n | n | n
Nc1cc(Nc2cccc(F)c2)nc(NCc2ccccc2)n1 | x | x | x | x | x | Yeast autofl DR=n;TORC1 bypass gr=n
N/C(Cc1ccc(Cl)cc1Cl)=N\OC(=O)c1ccccc1 | n | n | n | n | 169.8 | s288c autofluor=n
COc1ccc2[nH]c3c(c2c1)CCNC3c1ccc([N+](=O)[O-])o1 (stereo unspecified) | n | 266.3 | n | 498.4 | 313.6 | LAP4-GFP pick2=316.6;MEP2 cherry2=564.2;RPL19A-GFP pick2=n;CIT2-GFP pick2=414.4;AGP1-GFP pick2=n
c1ccc(-c2cccc(-c3ccccn3)n2)nc1 | n | n | n | n | 318.6 | s288c autofluor=n;Yeast autofl DR=n;TORC1 bypass gr=n
Nc1nc(NC2CCCCC2)nc(Nc2cccc(F)c2)c1[N+](=O)[O-] | x | x | x | x | x | Yeast autofl DR=n;TORC1 bypass gr=n
CC1CC(C)CN(S(=O)(=O)N2CCCC(C(=O)NC3CCCCC3C)C2)C1 (stereo unspecified) | n | n | n | n | n | LAP4-GFP pick2=n;MEP2 cherry2=n;RPL19A-GFP pick2=n;CIT2-GFP pick2=n;AGP1-GFP pick2=n
